Data taken from PubChem BioAssay (Tox21).
Unmarked numbers belong to inactive results. Results filed as inconclusive are left out. Entries that show only a call come without a potency. Calls of active or inactive are those of the source. Unless noted, calls follow the shape of the dose curve; as a rule, active = well fitted curve in the direction sought with a large enough effect in the repeat runs; inconclusive = weak or mixed curves; inactive = no such curve, though single readings can be large; an effect the other way counts as inactive or inconclusive.

Experiments:
[1] = qHTS assay to test for compound auto fluorescence at 535 nm (green) in HEK293 cells (AID 720680)
[2] = qHTS assay to test for compound auto fluorescence at 460 nm (blue) in HEK293 cell free culture (AID 720681)
Outline: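 Compounds were added to cell-free DMEM with 10% FBS and fluorescence read directly. The blue channel used 405 nm excitation and 460 nm emission, with triamterene as the reference fluorophore.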

[3] = qHTS assay to test for compound auto fluorescence at 535 nm (green) in HEK293 cell free culture (AID 720682)
Outline: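 Read-out: 485/535 nm fluorescence intensity, calibrated against fluorescein. Medium only (DMEM + 10% FBS, no cells); test compound or DMSO vehicle added by pintool before plate reading.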

[4] = qHTS assay to test for compound auto fluorescence at 590 nm (red) in HEK293 cell free culture (AID 720683)
Outline: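 Cell-free wells of DMEM with 10% FBS received compound, and intrinsic fluorescence was read at excitation/emission 540/590 nm. Values expressed as equivalence to Rose Bengal sodium.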

[5] = qHTS assay to test for compound auto fluorescence at 590 nm (red) in HepG2 cell free culture (AID 720684)
Outline: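 Rose Bengal sodium served as the reference for red signal. Test compounds were dispensed into serum-containing MEM (10% FBS) without cells, and plates were read at 540/590 nm.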

[6] = qHTS assay to test for compound auto fluorescence at 460 nm (blue) in HepG2 cell free culture (AID 720685)
Outline: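 Cell-free plates of MEM plus 10% FBS received 23 nL compound or DMSO vehicle; blue-channel (405/460 nm) intensity scored against triamterene as reference fluorophore.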

[7] = qHTS assay to test for compound auto fluorescence at 535 nm (green) in HepG2 cell free culture (AID 720686)
[8] = qHTS assay to test for compound auto fluorescence at 460 nm (blue) in HepG2 cells (AID 720687)
Outline: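 HepG2 cells in MEM with 10% FBS, attached overnight at 37 C, were exposed to compound or DMSO for 1 hr at 37 C, 5% CO2. Blue fluorescence was read at 405/460 nm, with triamterene as reference fluorophore.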

[9] = target: Glucocorticoid receptor (Homo sapiens) (UniProt P04150); assay: qHTS assay to identify small molecule agonists of the glucocorticoid receptor (GR) signaling pathway (AID 720691; active = well fitted activation curve with a large enough effect in the signal ratio in the repeat runs, not every such curve was filed as active; the % refers to the signal ratio; also: potency is read from the fitted curve at half-maximal effect)
Outline: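 Agonist-mode qHTS in HeLa cells stably expressing a glucocorticoid-response-element beta-lactamase reporter. Fluorescence intensity read with FRET substrate (2 h, room temperature) after 18 h compound treatment at 37 C.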

[10] = target: Glucocorticoid receptor (Homo sapiens) (UniProt P04150); assay: qHTS assay to identify small molecule antagonists of the glucocorticoid receptor (GR) signaling pathway (AID 720692; active = well fitted inhibition curve with a large enough effect in the signal ratio in the repeat runs, not every such curve was filed as active; the % refers to the signal ratio)
Outline: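 Inhibition of dexamethasone-driven (5 nM final) beta-lactamase expression was measured in GRE-reporter HeLa cells over 18 h at 37C. Fluorescence was read after 2 h with the B/G FRET substrate at room temperature.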

[11] = qHTS assay to identify small molecule antagonists of the glucocorticoid receptor (GR) signaling pathway - cell viability counter screen (AID 720693); also: nearly all actives have a fitted effect of over 55% in size
[12] = qHTS assay for identifying genotoxic compounds that show differential cytotoxicity against isogenic chicken DT40 cell lines with known DNA damage response pathways - wild type cell line (AID 743012); also: nearly all actives have a fitted effect of over 60% in size
Outline: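 Viability by ATP luminescence (CellTiter-Glo, 30 min RT) after 40 h compound treatment at 37 C/5% CO2, using 300 parental DNA repair-proficient DT40 cells per well.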

[13] = qHTS assay for identifying genotoxic compounds that show differential cytotoxicity against isogenic chicken DT40 cell lines with known DNA damage response pathways - Rev3 mutant cell line (AID 743014); also: nearly all actives have a fitted effect of over 55% in size; also: potency is read from the fitted curve at half-maximal effect
[14] = qHTS assay for identifying genotoxic compounds that show differential cytotoxicity against isogenic chicken DT40 cell lines with known DNA damage response pathways - Rad54/Ku70 mutant cell line (AID 743015); also: nearly all actives have a fitted effect of over 60% in size
[15] = target: Androgen receptor (Homo sapiens) (UniProt P10275); assay: qHTS assay to identify small molecule antagonists of the androgen receptor (AR) signaling pathway (AID 743035; active = well fitted inhibition curve with a large enough effect in the signal ratio in the repeat runs, not every such curve was filed as active; the % refers to the signal ratio)
Outline: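 Antagonist mode: AR-bla HEK293 cells co-treated with test compounds and agonist R1881 for 16 h at 37C, 5% CO2. Beta-lactamase activity read as FRET fluorescence after 2 h room-temperature substrate loading.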

[16] = target: Androgen receptor (Homo sapiens) (UniProt P10275); assay: qHTS assay to identify small molecule agonists of the androgen receptor (AR) signaling pathway (AID 743036; active = well fitted activation curve with a large enough effect in the signal ratio in the repeat runs, with a control signal flat, not every such curve was filed as active; the % refers to the signal ratio)
Outline: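 HEK293 cells stably carrying a UAS-driven beta-lactamase reporter (GeneBLAzer AR-UAS-bla-GripTite) were plated at 2,000 cells/well, rested 4 h at 37C, then exposed to compounds in DMSO for 16 h. LiveBLAzer B/G FRET substrate was added for 2 h at room temperature; fluorescence read.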

[17] = target: Androgen receptor (Homo sapiens) (UniProt P10275); assay: qHTS assay to identify small molecule agonists of the androgen receptor (AR) signaling pathway using the MDA cell line (AID 743040; also: nearly all actives have a fitted effect of over 20% in size)
Outline: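 Luciferase read-out, ONE-Glo, 30 min RT. Cells: MDA-kb2 AR-luc, MMTV promoter with AR and GR response elements. Compound exposure 16 h, 37C, 0% CO2, after 5 h pre-incubation. qHTS agonist mode.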

[18] = qHTS assay to identify small molecule antagonists of the androgen receptor (AR) signaling pathway using the MDA cell line - cell viability counter screen (AID 743041; also: nearly all actives have a fitted effect of over 45% in size)
Outline: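 Cytotoxicity counter screen: MDA-kb2 AR-luc cells, compound + R1881, 16 h, 37C, 0% CO2; CellTiter-Fluor added at 15.5 h, fluorescence read after 30 min.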

[19] = target: Androgen receptor (Homo sapiens) (UniProt P10275); assay: qHTS assay to identify small molecule antagonists of the androgen receptor (AR) signaling pathway using the MDA cell line (AID 743042; also: nearly all actives have a fitted effect of over 55% in size)
Outline: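 MDA-kb2 breast carcinoma cells carrying MMTV-luciferase (AR/GR responsive) were co-treated with compounds and the agonist R1881 for 16 h at 37C. Inhibition read as ONE-Glo luminescence; CellTiter-Fluor fluorescence measured in parallel for cytotoxicity.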

[20] = qHTS assay to identify small molecule antagonists of the androgen receptor (AR) signaling pathway - cell viability counter screen (AID 743033; also: nearly all actives have a fitted effect of over 45% in size)

Chain of Glucocorticoid receptor (Homo sapiens) (P04150 whole entry, looked up): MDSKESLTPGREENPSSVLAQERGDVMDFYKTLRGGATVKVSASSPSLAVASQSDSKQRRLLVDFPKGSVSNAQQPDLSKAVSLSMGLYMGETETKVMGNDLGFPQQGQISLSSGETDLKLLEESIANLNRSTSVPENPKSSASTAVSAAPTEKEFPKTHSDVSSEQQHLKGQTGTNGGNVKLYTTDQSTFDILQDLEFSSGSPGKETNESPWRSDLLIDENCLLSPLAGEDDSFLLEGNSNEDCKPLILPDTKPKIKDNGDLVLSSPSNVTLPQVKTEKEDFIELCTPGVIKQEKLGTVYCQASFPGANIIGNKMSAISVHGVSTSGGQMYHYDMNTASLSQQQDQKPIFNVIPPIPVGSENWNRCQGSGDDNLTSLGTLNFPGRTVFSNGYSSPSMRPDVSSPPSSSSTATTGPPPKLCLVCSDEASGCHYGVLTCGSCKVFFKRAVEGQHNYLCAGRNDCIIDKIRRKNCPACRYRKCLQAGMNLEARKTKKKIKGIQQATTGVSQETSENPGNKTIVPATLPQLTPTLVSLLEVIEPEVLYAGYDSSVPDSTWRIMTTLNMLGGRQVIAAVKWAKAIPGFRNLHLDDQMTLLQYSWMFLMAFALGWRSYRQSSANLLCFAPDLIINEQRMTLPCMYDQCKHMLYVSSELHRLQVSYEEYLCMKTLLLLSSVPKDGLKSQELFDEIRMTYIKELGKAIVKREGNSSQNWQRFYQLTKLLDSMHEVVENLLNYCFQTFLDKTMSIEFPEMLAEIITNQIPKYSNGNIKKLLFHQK
Chain of Androgen receptor (Homo sapiens) (P10275 whole entry, looked up): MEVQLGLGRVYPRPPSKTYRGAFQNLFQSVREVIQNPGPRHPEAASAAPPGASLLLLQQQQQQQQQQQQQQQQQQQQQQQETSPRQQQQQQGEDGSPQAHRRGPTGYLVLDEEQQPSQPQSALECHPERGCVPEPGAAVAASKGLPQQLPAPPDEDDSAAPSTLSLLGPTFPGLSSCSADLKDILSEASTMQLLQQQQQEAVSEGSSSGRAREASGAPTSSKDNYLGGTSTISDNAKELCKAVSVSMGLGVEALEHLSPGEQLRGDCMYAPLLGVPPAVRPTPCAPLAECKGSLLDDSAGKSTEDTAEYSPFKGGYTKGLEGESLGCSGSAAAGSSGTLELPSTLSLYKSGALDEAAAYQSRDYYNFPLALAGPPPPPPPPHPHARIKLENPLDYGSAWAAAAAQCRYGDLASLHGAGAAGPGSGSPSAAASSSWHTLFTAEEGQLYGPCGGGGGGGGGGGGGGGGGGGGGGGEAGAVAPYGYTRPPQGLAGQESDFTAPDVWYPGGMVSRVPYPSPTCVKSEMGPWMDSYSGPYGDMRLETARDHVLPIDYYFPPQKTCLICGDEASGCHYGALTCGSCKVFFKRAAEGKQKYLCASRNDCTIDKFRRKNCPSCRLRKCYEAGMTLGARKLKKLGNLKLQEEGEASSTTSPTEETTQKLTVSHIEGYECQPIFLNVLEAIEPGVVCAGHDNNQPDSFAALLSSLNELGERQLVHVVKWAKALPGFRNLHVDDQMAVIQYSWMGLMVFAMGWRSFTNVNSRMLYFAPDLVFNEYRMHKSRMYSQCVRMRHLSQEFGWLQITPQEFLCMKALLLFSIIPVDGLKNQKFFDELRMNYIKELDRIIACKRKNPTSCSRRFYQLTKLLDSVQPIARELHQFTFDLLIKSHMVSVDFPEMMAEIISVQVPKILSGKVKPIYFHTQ

| SMILES | outcome [1] | outcome [2] | outcome [3] | outcome [4] | outcome [5] | outcome [6] | outcome [7] | outcome [8] | Potency [9] | Potency [10] | outcome [11] | Potency [12] | Potency [13] | Potency [14] | Potency [15] | outcome [16] | Potency [17] | Potency [18] | outcome [19] | outcome [20] |
| --- | --- | --- | --- | --- | --- | --- | --- | --- | --- | --- | --- | --- | --- | --- | --- | --- | --- | --- | --- | --- |
| CC(C)C1CCC(O)CC1 (stereo not drawn) | inactive | inactive | inactive | inactive | inactive | inactive | inactive | inactive | inactive | inactive | inactive | inactive | inactive | inactive | inactive | inactive | inactive | inactive | inactive | – |
| CC(=O)C1CCCCC1=O (stereo not drawn) | inactive | inactive | inactive | inactive | inactive | inactive | inactive | inactive | inactive | inactive | inactive | – | inactive | – | – | – | – | inactive | – | inactive |
| CC1(C)OC[C@@H](COC(=O)CCc2ccc(OC[C@@H](O)CNCCNC(=O)N3CCOCC3)cc2)O1 | inactive | inactive | inactive | inactive | inactive | inactive | inactive | inactive | inactive | inactive | inactive | inactive | inactive | inactive | inactive | inactive | inactive | inactive | inactive | – |
| COc1cc2c(cc1OC)-c1cc3ccc(OC)c(OC)c3c[n+]1CC2 | inactive | inactive | inactive | inactive | inactive | inactive | inactive | inactive | inactive | inactive | inactive | – | 49 µM (active) | – | – | – | – | – | – | – |
| O=Cc1cccc(Br)c1 | inactive | inactive | inactive | inactive | inactive | inactive | inactive | inactive | inactive | inactive | inactive | inactive | inactive | inactive | – | – | – | inactive | – | inactive |
| CC(C)=CCC/C(C)=C/C#N | inactive | inactive | inactive | inactive | inactive | inactive | inactive | inactive | inactive | inactive | inactive | – | – | – | – | – | – | – | – | inactive |
| CC(C)C(=O)OC(=O)C(C)C | inactive | inactive | inactive | inactive | inactive | inactive | inactive | inactive | inactive | inactive | inactive | – | inactive | – | – | – | – | inactive | – | inactive |
| CN(C)C(=O)Oc1ccc[n+](C)c1 | inactive | inactive | inactive | inactive | inactive | inactive | inactive | inactive | 26.8 µM (active) | inactive | inactive | inactive | – | inactive | – | – | – | inactive | – | – |
| CC(C)COC(=O)c1ccc(N)cc1 | inactive | inactive | inactive | inactive | inactive | inactive | inactive | inactive | inactive | inactive | inactive | inactive | – | inactive | – | – | – | inactive | – | inactive |
| CCCC[N+](C)(CCCC)CCCC | inactive | inactive | inactive | inactive | inactive | inactive | inactive | inactive | inactive | inactive | inactive | – | – | – | – | – | – | inactive | – | inactive |
| CCCCN(CCC(=O)OCC)C(C)=O | inactive | inactive | inactive | inactive | inactive | inactive | inactive | inactive | inactive | inactive | inactive | – | inactive | – | – | – | – | inactive | – | inactive |
| CCOCC(C)O (stereo not drawn) | inactive | inactive | inactive | inactive | inactive | inactive | inactive | inactive | inactive | inactive | inactive | inactive | inactive | inactive | – | – | – | – | – | inactive |
| NC(CCC(=O)O)C(=O)O (stereo not drawn) | inactive | inactive | inactive | inactive | inactive | inactive | inactive | inactive | inactive | inactive | inactive | inactive | – | – | – | – | – | inactive | – | inactive |
| CC(=O)Nc1ccc(OCC(O)CNC(C)C)cc1 (stereo not drawn) | inactive | inactive | inactive | inactive | inactive | inactive | inactive | inactive | inactive | inactive | inactive | inactive | – | inactive | – | – | – | inactive | – | inactive |
| CC(C)CCCO | inactive | inactive | inactive | inactive | inactive | inactive | inactive | inactive | inactive | inactive | inactive | – | inactive | inactive | – | – | – | inactive | – | inactive |
| CCOC(=O)c1ccccc1 | inactive | inactive | inactive | inactive | inactive | inactive | inactive | inactive | inactive | inactive | inactive | inactive | – | – | – | – | – | inactive | – | inactive |
| NCCCC(N)(C(=O)O)C(F)F (stereo not drawn) | inactive | inactive | inactive | inactive | inactive | inactive | inactive | inactive | inactive | inactive | inactive | – | – | inactive | – | – | – | inactive | – | – |
